Data published in PubChem BioAssay AID1347120 (National Center for Advancing Translational Sciences (NCATS), 2019).
About 930 (0.24%) of roughly 390,000 compounds were called active. About 5% were inconclusive and are not listed. The call rests on the fitted dose curve; in most records, active means well fitted activation curve with a large enough effect; inconclusive means small, poorly fitted or top-dose-only effect; inactive means no such curve, though single readings can be large or run the other way. The entries come from a sample that favours actives as a whole.

assay: qHTS for Suppressors of FUS Proteinopathy: Primary screen using FUS-linked yeast assay; further: nearly all actives have a fitted effect of over 55% in size; conditions: S. cerevisiae FUS-expressing, OD600, 24 h; Potency: growth rescue; series mostly up to 76.6 µM
Excerpt: Several widespread neurodegenerative diseases, including Alzheimer disease, Huntington disease, Frontotemporal Lobar Degeneration (FTLD) and Amyotrophic Lateral Sclerosis (ALS), share a common pathological feature, namely accumulation of specific protein aggregates in diseased tissue. These diseases which is associated with protein misfolding (proteinopathies) have become increasingly problematic as the population ages and life expectancies are extended. Most proteinopathies are currently incurable, a situation confounded by the fact that the basis of neurodegeneration is generally poorly understood. There exists urgent and significant need to find therapeutics that can inhibit the toxicity associated with protein aggregation. A novel approach to understand the underlying mechanisms of neurodegenerative diseases has recently emerged in which the disease conditions are modeled in the yeast (Saccharomyces cerevisiae), a tractable eukaryotic organism with conserved protein quality control mechanisms. Yeast offers quick and reliable genetic manipulations and can be easily tailored to high-throughput screening (HTS).
For this project, a yeast model of the FUS proteinopathies (a spectrum of neurodegenerative diseases that include ALS and a subtype of FTLD) was generated and employed. The cytoplasmic accumulation of the DNA/RNA-binding protein FUS (also known as TLS) is causative to both familial and sporadic forms of ALS and FTLD. This yeast model recapitulates neuronal pathology by showing severe cytotoxicity associated with cytoplasmic accumulation of FUS aggregates and a specific interaction between FUS and TDP-43, another ALS-associated protein. […] Specifically, the cellular accumulation of misfolded FUS that disrupts RNA homeostasis in both yeast and higher eukaryotes. This model was validated to be suitable for quantitative HTS (qHTS) use for finding genetic or chemical factors that restore growth. […] Identified compounds that inhibits FUS-yeast toxicity is flagged, re-acquired, and validated for further investigation and optimization.
NIH Chemical Genomics Center [NCGC]
NIH Molecular Libraries Probe Production Centers Network [MLPCN]
Assay Submitter (PI): Frank Shewmaker PhD, Uniformed Services University of the Health Sciences
Compound CP55940 was used as the positive control. Column 1 was treated with CP55940 titration from 92uM (final concentration, 1:2 dilution), while Column 2 was treated with top dose 92uM. Columns 3 and 4 were treated with DMSO only as negative control to assess background and noise signal.
Four hundred fifty microliter of cultured yeast (in 20mL rich medium) provided by Dr. Shewmaker lab was incubated at 30C at 99% humidity for 3hr. The culture was then spun down at 4000rpm for 5min and the cell pellet was resuspended in 2mL of Sdmin Media + ALU(330) + 2.5% Raffinose. One hundred microliter of the suspension was added to 900uL of water and OD of the solution was obtained. Twenty mL of responding medium (provided by Shewmaker lab) + 2.5% raffinose was added to ensure cell density of 0.1; the solution was incubated overnight. Working cell solution (FUS-yeast in Sdmi + Sdmi + 1X ALU + 2% galactose media) was prepared (final OD at 0.005) and 3uL was dispensed in a 1536-well Aurora high based clear bottom assay plates. Controls and library compounds (at various final concentrations from 40uM to 0.32uM) were added using a 1536-well pin array using the Kalypsys pin-tool. The plates were then incubated for 24hrs in a cell-culture incubator (30C; 99% humidity). Absorbance at 600nm was then read using the PerkinElmer ViewLux plate reader.
Potency means the concentration at half of the fitted maximal effect.

Potency, active:
COc1ccc(S(=O)(=O)N(C)C[C@H]2Oc3c(NC(=O)Nc4ccc5c(c4)OCO5)cccc3C(=O)N([C@H](C)CO)C[C@@H]2C)cc1 25.1 µM, COc1ccccc1C1/C(=C(/O)c2ccc(OC(C)C)cc2)C(=O)C(=O)N1c1cc(C)on1 (stereo not drawn) 20 µM, O=C(C[C@H]1C/C=C\C[C@@H](NC(=O)OCC2c3ccccc3-c3ccccc32)C(=O)O[C@@H](c2ccccc2)CNC1=O)N[C@H](CO)Cc1ccccc1 35.5 µM, COc1ccc(NC(=O)C2=CC(c3ccc(OC)c(OC)c3)=NS(=O)(=O)N2C)cc1 31.6 µM, Cc1ccc(Cc2cnc(N)s2)o1 11.2 µM, CC(C)Cn1c(CN(Cc2ccccc2)Cc2ccccc2)nc2c1c(=O)n(C)c(=O)n2C 31.6 µM, O=C1N[C@@H](c2ccccc2)COC(=O)[C@H](Cc2ccc(F)cc2)C/C=C\C[C@@H]1CC(=O)N(CCO)Cc1ccccc1 22.4 µM, O=C(CN1CCOCC1)Nc1ccccc1 25.1 µM, Cc1ccc2nc(N3C(=O)C(O)=C(C(=O)c4ccco4)C3c3cccc(O)c3)sc2c1 (stereo not drawn) 15.8 µM

Potency, inactive:
CC(C)(C)OC(=O)C[C@@H]1C/C=C\C[C@@H](CC(=O)N(CCO)Cc2ccccc2)C(=O)N[C@H](Cc2ccccc2)COC1=O, CCNC(=O)Cn1nc(C)n2c(cc3c(OC)cccc32)c1=O, Cc1ccc(NC(=O)C2CCN(S(=O)(=O)c3cc(-c4noc(C)n4)ccc3C)CC2)c(C)c1, Cc1ccc(NC(=O)C(c2ccccc2)N2CCN(C(=O)c3ccco3)CC2)cc1 (stereo not drawn), CCN(CC(=O)Nc1cccc(S(N)(=O)=O)c1)Cc1nc2ccccc2c(=O)[nH]1, COc1cccc(CNC(=O)c2ccc3c(c2)sc2nc(-c4cccc(OC)c4)cn23)c1, Cc1nnc(N2CCC(C(=O)Nc3ccc(F)cc3)CC2)c2nn(-c3ccc(Cl)cc3)c(C)c12, CC(C)S(=O)(=O)c1oc(-c2ccc(F)cc2)nc1S(=O)(=O)c1ccc(F)cc1, Cc1ccc(C)c(N2CCN(CCCNC(=O)Nc3ccc(Cl)cc3)CC2)c1, CC(C)CCn1c(CN(C)Cc2ccccc2)nc2c1c(=O)n(C)c(=O)n2C, COc1ccc(S(=O)(=O)Nc2cccc3c2O[C@H](CN(C)S(=O)(=O)c2ccc(OC)cc2)[C@@H](C)CN([C@H](C)CO)C3=O)cc1, COC(=O)Cc1csc(/N=C/c2c(O)n(-c3cccc(C(F)(F)F)c3)c(=O)c3ccccc23)n1, CCO/C=C1\C(=O)N(c2ccc(OCC)cc2)C(=O)c2ccccc21, COc1ccccc1NC(=O)c1sc2nc(C)c(C(=O)Nc3ccc(Cl)cc3)c(-c3ccc(Br)cc3)c2c1N, O=C(CN1CCOCC1)Nc1c(Cl)cc(Cl)cc1Cl, COc1ccc(CC(=O)NCCc2sc3nc(-c4ccc(OC)cc4)nn3c2C)cc1, CCOc1ccccc1NC(=O)C1CCCN(S(=O)(=O)c2cn(C)cn2)C1 (stereo not drawn), COc1ccc(N2CCN(c3cc(C)nc4nncn34)CC2)cc1, CN(C)S(=O)(=O)c1cccc(NC(=O)COC(=O)C2(c3ccccc3F)CCCC2)c1, COCCNC(=O)c1cc(-c2cccc(Cl)c2)on1, CN1CCN(C2(CNC(=O)COc3ccc(C(C)(C)C)cc3)CCCCC2)CC1, Cc1cccc(CCNC(=O)c2ccc3c(c2)nc2n3CCC(C)C2)c1 (stereo not drawn), CCOC(=O)c1c(NC(C)=O)c2c3c(sc2n1Cc1c(C)cc(C)cc1C)CCCC3, CC(C)Cc1ccc(-c2cc3nc(NCc4cccc(Cl)c4)ccn3n2)cc1, COc1ccc(C2=NS(=O)(=O)N(C)C(C(=O)NC(C)c3ccccc3)=C2)cc1 (stereo not drawn), CCOC(=O)C1=C(c2ccccc2)Nc2ncnn2C1c1ccc(Cl)cc1 (stereo not drawn), CC(C)(C)OC(=O)C[C@@H]1C/C=C\C[C@@H](CC(=O)N[C@H](CO)Cc2ccccc2)C(=O)NC[C@@H](c2ccccc2)OC1=O, COP(=O)(O)CNC(=O)OCc1ccccc1, COC(=O)CN1C(=O)CSc2ccc(S(=O)(=O)Nc3cc(C)ccc3C)cc21, COc1cccc(-n2c(=O)c3c(C)c(C(=O)N(C)C)sc3n(Cc3cccc(C)c3)c2=O)c1, CCN(CC)c1ccc(NC(=O)CN2C(=O)c3cccnc3Oc3ccc(Cl)cc32)c(C)c1, O=C(CN1CCOCC1)Nc1c2c(nc3c1CCC3)CCC2, CCOc1cccc(NC(=O)CSc2ncc(-c3ccc(Cl)cc3)[nH]2)c1, CCOc1ccccc1N(CC)C(=O)Nc1cn(C)c(=O)c2ccccc12, Cc1cccc(NC(=O)C2CCCN2S(=O)(=O)c2cccc3nsnc23)c1C (stereo not drawn), COc1ccccc1-c1cc2nc(NCc3cccc(Cl)c3)ccn2n1, CCOc1ccc(-c2cc3c(=O)n(CC(=O)NCc4ccc(OC)cc4)ccn3n2)cc1, O=C(NCc1ccccc1)c1cccc(NC(=O)N2CCSc3ncccc32)c1, COC(=O)c1ccccc1NC(=O)C(Cc1ccccc1)N1Cc2ccccc2C1=O (stereo not drawn), NS(=O)(=O)c1ccc(CCNC(=O)CCCCCn2c(=O)[nH]c3ccccc3c2=O)cc1, CCCCc1nn2c(=O)cc(COC(=O)c3ccc(NC(=O)c4ccccc4C)cc3)nc2s1, COc1ccc(-c2cn3c(n2)sc2cc(C(=O)Nc4ccccc4F)ccc23)cc1, COc1ccc(CNC(=O)CC2Oc3ccc(C)cc3NC2=O)cc1 (stereo not drawn), COc1cccc(NC(=O)N2CCN(C(=O)c3nsc4ccccc34)CC2)c1, CCN(CC)C(=O)CSc1nc2cc3c(cc2c(=O)n1CCCC(=O)NCc1ccc2c(c1)OCO2)OCO3, CC1Cc2cc(S(=O)(=O)CCC(=O)Nc3ccc(F)c(Cl)c3)ccc2N1C(=O)C1CC1 (stereo not drawn), Cc1ccccc1C(=O)Nc1nnc(S(=O)(=O)N(C)c2ccc(Cl)cc2)s1, Cn1c(=O)[nH]c(=O)c2c1nc(CN(Cc1ccccc1)Cc1ccccc1)n2CCN1CCOCC1, COC(=O)c1ccccc1NC(=O)c1ccc2c(=O)n3c(nc2c1)CCCCC3
